The text below walks through data of PubChem BioAssay (NCI).

SMILES strings stand for the structures. About 83,000 compounds went through this panel and 20% of them were active in at least one assay; those are over-represented in the sample as a whole.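 Single-dose data. Exposure time 48 hours. Values below 10 considered active.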 Activity calls are given as the source filed them.

One assay deals with SK-OV-3 ovarian. In words: NCI-60 one-dose screen, 48 h (100 = growth as untreated, 0 = no growth, -100 = all killed). Conditions: 10 µM unless noted.
In the case of `N=C(N)c1ccc(-c2ccc(-c3ccc(Cl)cc3Cl)s2)cc1F`, the growth is 74.9% (inactive).
For `C/C(C=O)=C\c1ccc2c(c1)OCO2`, the growth is 105% (inactive).
For `Cc1ccc(/C=C(\C#N)C(=O)Nc2ncc(Cc3cc(Cl)ccc3Cl)s2)o1`, the growth was 62% (inactive).
In the case of `C[C@@H]1CC[C@@]2(OC1)O[C@H]1C[C@H]3[C@@H]4CC=C5C[C@@H](O[C@@H]6O[C@H](CO)[C@@H](O[C@@H]7O[C@@H](CO)[C@H](O)[C@H]7O)[C@H](O)[C@H]6O[C@@H]6O[C@@H](C)[C@H](O)[C@@H](O)[C@H]6O)CC[C@]5(C)[C@H]4CC[C@]3(C)[C@H]1[C@@H]2C`, the growth is -36.4% (active).
On the same count and under the same terms, the same measure for `CCOC(=O)c1cn2ncnc(Oc3ccc(NC(=O)NC4CC4)c(F)c3)c2c1C`: 111% (inactive).

The test system of a further assay is IGROV1 ovarian. Described as above. The following applies: 10 µM unless noted.
On to `CC1(C)CC[C@]2(C(=O)N3CCOCC3)CC[C@]3(C)C(=CC[C@@H]4[C@@]5(C)C/C(=C/c6ccncc6)C(=O)C(C)(C)[C@@H]5CC[C@]43C)[C@@H]2C1`, for which the growth was 33.1% (inactive).
On the same count and under the same terms, the value for `O=C(Nc1cccnc1Nc1ccc(Cl)cc1)c1cn(Cc2ccc(F)cc2)nn1` was 107% (inactive); that for `C=C1C(=O)O[C@H]2[C@H]1CC/C(CNC(=O)c1cc3ccccc3[nH]1)=C\CC[C@@]1(C)O[C@@H]21` was -26.3% (active).
Regarding `C=CCN=C(N)SCCCCCCSC(N)=NCC=C`, the growth is 103% (inactive).
Turning to `CNC(=O)c1c(NC(=O)c2ccc(C(C)(C)C)cc2)sc2c(CN(C)C)c(O)ccc12`, the growth was 20.3% (inactive).
As for `COc1ccc(C/C(C)=C(\c2ccc(O)cc2)c2ccc(OCCN3CCCC3)cc2)cc1`, the growth was 103% (inactive).
Take `S=c1ssnc1-c1cccs1`: the growth is -4.8% (active).
For `COc1cc(/C=C/c2cc(/C=C/c3ccc(O)c(OC)c3)n(C(=O)Nc3ccc(F)cc3)n2)ccc1O`, the growth is 17.4% (inactive).
Regarding `COc1cc2c3c(n(CCCCNCCCn4c5c(c6cc(OC)c(OC)cc6c4=O)C(=O)c4cc6c(cc4-5)OCO6)c(=O)c2cc1OC)-c1cc2c(cc1C3=O)OCO2`, the growth was 95% (inactive).
Take `COc1cc(-c2cc(-c3ccc(Nc4ncnc5cc(Cl)ccc45)cc3)nc(N3CCN(C)CC3)n2)cc(OC)c1OC`: the growth was 81.3% (inactive).
Turning to `COc1cc(C(=O)/C=C/c2ccc(N3CCN(C)CC3)cc2)cc(OC)c1OC`, the growth was 94.8% (inactive).
As to `Cc1ccc2[nH]c(=O)c3c(c2c1)OC(N)=C(C#N)C31C(=O)c2cccc3cccc1c23` (centres undefined), the growth was 90% (inactive).
With `Cn1c(=O)c2c(nc(NC3=NS(=O)(=O)c4ccccc43)n2Cc2ccccc2)n(C)c1=O`, the growth is 95.5% (inactive).
On to `COc1ccc(C/C(C)=C(/c2ccc(OCCN3CCCCCC3)cc2)c2ccc(OC(=O)NCc3ccccc3)cc2)cc1`, for which the growth was 93% (inactive).
For `Cn1cc(-c2csc(-c3cn(C(=O)OC(C)(C)C)c4ccccc34)n2)c2ccnc(Cl)c21`, the growth was 69.5% (inactive).
Still for that read-out and setting: the value for `CCN(C(=O)N1CCN(c2cc3c(cc2F)c(=O)c(C(=O)O)cn3C2CC2)CC1)c1nc(-c2ccc(C)cc2)cs1` was 6.38% (active); that for `COC(=O)c1nc(-c2ccccc2)oc1S(=O)(=O)N1CCC(C(N)=O)CC1` was 51.4% (inactive); that for `CCCCSCC(=O)c1ccccc1` was 99.3% (inactive).
In the case of `Cc1ccc(Nc2nc(-c3ccc(F)cc3)c(C#N)c(=O)n2C)cc1`, the growth was 67.5% (inactive).
With `COc1cccc(OC)c1Oc1c(-c2nc3ccccc3s2)c(C)nn1-c1ccccc1`, the growth is 46.5% (inactive).
In the case of `Cc1ccccc1CNc1c2ccccc2nc2ccccc12`, the growth is 14.8% (inactive).
With `COc1ccc2nc3ccccc3c(NCc3ccc(F)cc3)c2c1`, the growth is 8.15% (active).
For the molecule `O=C1NC(=O)c2c1c1c3ccccc3[nH]c1c1oc3cc(Br)ccc3c21`, the growth is 36.2% (inactive).
Regarding `COc1ccc(-c2nnc(SCC(=O)Nc3ccc(/C(C)=N\O)cc3)n2-c2ccccc2)cc1OC`, the growth was 70.9% (inactive).
`CC1=CCC[C@@H]2C1(C)CC[C@H](C)[C@@]2(C)CC1=CC(=O)C(SC(C)(C)C)=CC1=O` (some centres undefined): the growth is 99.4% (inactive).
For `CCn1cc(CNc2ccc(C(=O)Nc3cc4cc(OC)c(OC)cc4c(C)n3)cc2)c(C)n1`, the growth was 56.1% (inactive).
On the same count and under the same terms, the same measure for `CCCCN1C(=O)/C(=c2\sc3n(c2=O)NC2C(N=3)N(CC)C(=O)N2CC)c2ccccc21` (centres undefined): 47% (inactive).
As for `NC(=O)c1c(NC(=O)c2ccc(Cl)cc2)sc2c1CCC(=O)C2`, the growth is 52.6% (inactive).
The same measure, in the same setting: the value for `CC1(C)CC[C@]2(C(=O)O)CC[C@]3(C)C(=CC[C@@H]4[C@@]5(C)C[C@@H](Cc6cn([C@@H]7O[C@H](CO)[C@@H](O)[C@H](O)[C@H]7O)nn6)[C@H](O)C(C)(C)[C@@H]5CC[C@]43C)[C@@H]2C1` was 108% (inactive).
